5 compounds from ChEMBL document CHEMBL3988442, “University of Dundee, Small-Polar-MMV Screening Library” (2021) can be followed below.

In test [1] the target is Protein translocase subunit SecA (Escherichia coli (strain K12)) (UniProt P10408). Description: Assay to Identify E. coli SecA ATPase Inhibitors. It counts as functional. Particulars: 30 µM. Set-up: scale not given: direction of the effect not stated beside the values.
Test [2] concerns the target T1, Ubiquitin-activating enzyme e1, putative (Leishmania donovani (strain BPK282A1)) (UniProt E9BSI1).
T1 sequence (whole entry): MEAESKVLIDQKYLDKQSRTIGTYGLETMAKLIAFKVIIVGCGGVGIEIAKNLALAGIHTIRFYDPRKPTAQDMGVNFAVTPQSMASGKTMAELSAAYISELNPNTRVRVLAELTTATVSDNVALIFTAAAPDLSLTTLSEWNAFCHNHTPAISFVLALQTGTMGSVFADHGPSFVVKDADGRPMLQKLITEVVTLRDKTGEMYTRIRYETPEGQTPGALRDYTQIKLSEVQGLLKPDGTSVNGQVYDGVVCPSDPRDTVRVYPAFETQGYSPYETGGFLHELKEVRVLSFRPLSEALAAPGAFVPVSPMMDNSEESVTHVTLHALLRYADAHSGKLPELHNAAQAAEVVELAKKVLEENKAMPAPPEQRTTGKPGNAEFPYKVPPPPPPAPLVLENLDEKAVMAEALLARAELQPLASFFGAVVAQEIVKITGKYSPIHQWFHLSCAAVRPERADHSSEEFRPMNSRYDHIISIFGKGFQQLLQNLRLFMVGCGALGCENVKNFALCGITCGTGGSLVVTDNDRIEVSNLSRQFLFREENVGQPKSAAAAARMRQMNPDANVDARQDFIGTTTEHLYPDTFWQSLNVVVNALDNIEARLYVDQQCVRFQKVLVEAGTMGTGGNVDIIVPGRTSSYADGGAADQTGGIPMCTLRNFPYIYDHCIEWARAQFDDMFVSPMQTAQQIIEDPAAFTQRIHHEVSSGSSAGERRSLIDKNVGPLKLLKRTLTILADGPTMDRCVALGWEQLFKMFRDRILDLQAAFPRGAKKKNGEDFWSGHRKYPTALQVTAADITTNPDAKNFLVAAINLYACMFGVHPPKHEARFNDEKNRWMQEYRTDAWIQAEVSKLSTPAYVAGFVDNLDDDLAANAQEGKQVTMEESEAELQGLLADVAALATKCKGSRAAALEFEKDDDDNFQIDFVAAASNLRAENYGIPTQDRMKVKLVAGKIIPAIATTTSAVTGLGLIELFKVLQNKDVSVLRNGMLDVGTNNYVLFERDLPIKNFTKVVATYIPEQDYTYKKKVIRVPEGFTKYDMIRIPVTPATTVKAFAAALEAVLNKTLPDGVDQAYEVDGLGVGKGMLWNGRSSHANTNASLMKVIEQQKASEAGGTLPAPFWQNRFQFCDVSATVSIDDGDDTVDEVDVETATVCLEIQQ
Description: Leishmania donovani Ubiquitin Activating Enzyme (LdE1). Type of test: functional. Set-up: scale not given: direction of the effect not stated beside the values. Particulars: 30 µM.

Test [3] deals with AMP-activated protein kinase, AMPK (Homo sapiens) (UniProt P54646+O43741+P54619+Q9UGJ0+Q9Y478+Q13131+Q9UGI9). Description: AMP-dependent Kinase enzyme assay. An in vitro enzyme assay that detects ADP turnover that is directly proportional to AMPK activity. This uses naive AMPK that is activated during the assay with MK-8722. It counts as functional. More on the design: scale not given: direction of the effect not stated beside the values. Particulars: 30 µM.

Test [4] has as its target Sialic acid-binding Ig-like lectin 9 (Homo sapiens) (UniProt Q9Y336). Description: Hs-Siglec9 ALPHAscreen SOP 20170721. More on the design: scale not given: direction of the effect not stated beside the values. Particulars: 10 µM.
The test system of another test is Trypanosoma cruzi. Briefly: Trypanosoma cruzi phosphomannomutase and mannose-1-phosphate guanylyltransferase assay. Particulars: 10 µM. It counts as functional. Set-up: scale not given: direction of the effect not stated beside the values.
The target of test [5] is T2, Arginase-2, mitochondrial (Homo sapiens) (UniProt P78540).
T2 sequence (whole entry): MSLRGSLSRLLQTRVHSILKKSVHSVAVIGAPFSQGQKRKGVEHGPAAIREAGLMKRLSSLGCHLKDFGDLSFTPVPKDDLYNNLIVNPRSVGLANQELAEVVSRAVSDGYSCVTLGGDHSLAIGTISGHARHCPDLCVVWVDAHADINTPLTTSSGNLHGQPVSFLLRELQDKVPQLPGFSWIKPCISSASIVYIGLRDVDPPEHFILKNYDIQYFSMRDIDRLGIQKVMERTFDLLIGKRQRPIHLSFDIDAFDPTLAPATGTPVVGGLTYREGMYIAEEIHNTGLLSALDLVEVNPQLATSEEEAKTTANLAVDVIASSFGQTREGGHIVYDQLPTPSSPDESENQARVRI
Description: in vitro enzyme assay to detect the production of urea directly proportional to the activity of Arginase II. It counts as functional. Set-up: scale not given: in the data most compounds retested in dose-response had high values.

Test [6] has as its target T3, Proteasome subunit beta (Trypanosoma cruzi) (UniProt O96673).
T3 sequence (whole entry): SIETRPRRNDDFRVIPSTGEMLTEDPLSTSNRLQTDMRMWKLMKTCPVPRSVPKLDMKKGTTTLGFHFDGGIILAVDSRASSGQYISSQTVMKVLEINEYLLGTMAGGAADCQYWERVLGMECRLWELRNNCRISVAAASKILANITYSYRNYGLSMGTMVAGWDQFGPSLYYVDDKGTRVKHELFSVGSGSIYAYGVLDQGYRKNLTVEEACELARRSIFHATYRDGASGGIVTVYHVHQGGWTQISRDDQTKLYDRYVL
Description: Trypanosoma cruzi proteasome chymotrypsin-like activity (TcProtChymo) assay. Type of test: functional. Set-up: scale not given: in the data most compounds retested in dose-response had high values. Particulars: 9.37 µM.

The next test is filed under the species Homo sapiens. Description: To identify inhibition of the IFN signalling (Jak-Stat) pathway via expression of an eGFP reporter gene under the control of an IFN-stimulated response element (ISRE) containing MxA promoter. It counts as functional. More on the design: scale not given: direction of the effect not stated beside the values. Particulars: 30 µM.
Test [7] has as its target T4, Tyrosyl-tRNA synthetase, putative (Trypanosoma cruzi (strain CL Brener)) (UniProt Q4DSP6).
T4 sequence (whole entry): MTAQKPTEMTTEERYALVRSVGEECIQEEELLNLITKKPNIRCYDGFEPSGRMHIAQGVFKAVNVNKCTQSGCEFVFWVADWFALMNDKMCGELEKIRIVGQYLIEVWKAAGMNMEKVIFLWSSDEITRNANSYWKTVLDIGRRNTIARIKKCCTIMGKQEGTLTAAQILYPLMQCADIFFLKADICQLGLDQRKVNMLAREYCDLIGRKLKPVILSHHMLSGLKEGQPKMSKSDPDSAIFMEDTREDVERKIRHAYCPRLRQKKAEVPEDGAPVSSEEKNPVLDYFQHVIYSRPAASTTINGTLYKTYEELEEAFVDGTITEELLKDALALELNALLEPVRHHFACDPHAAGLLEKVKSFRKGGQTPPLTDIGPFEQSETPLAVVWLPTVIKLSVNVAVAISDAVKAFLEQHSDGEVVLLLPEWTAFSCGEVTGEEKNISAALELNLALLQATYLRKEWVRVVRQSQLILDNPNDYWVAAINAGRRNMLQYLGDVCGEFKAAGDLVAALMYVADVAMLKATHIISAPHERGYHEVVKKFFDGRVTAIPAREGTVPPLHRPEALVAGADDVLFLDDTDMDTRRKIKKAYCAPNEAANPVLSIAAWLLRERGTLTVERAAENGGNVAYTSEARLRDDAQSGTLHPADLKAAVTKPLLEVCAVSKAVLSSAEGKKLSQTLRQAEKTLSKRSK
Briefly: Trypanosoma cruzi tyrosyl tRNA synthetase (TcYRS) _High Tyrosine SOP. Type of test: functional. More on the design: scale not given: in the data most compounds retested in dose-response had high values. Particulars: 30 µM.

The target in test [8] is T4, Tyrosyl-tRNA synthetase, putative (Trypanosoma cruzi (strain CL Brener)). Briefly: Trypanosoma cruzi tyrosyl tRNA synthetase (TcYRS) SOP. Type of test: functional. More on the design: scale not given: direction of the effect not stated beside the values. Particulars: 30 µM.
The target in test [9] is Chromo domain-containing protein 1 (Saccharomyces cerevisiae (strain ATCC 204508 / S288c) (Baker's yeast)) (UniProt P32657). Briefly: ScCHD-1 Enzyme Inhibition Assay. It counts as functional. Set-up: scale not given: in the data most compounds retested in dose-response had high values. Particulars: 30 µM.
In test [10] the target is T5, Methionyl-tRNA synthetase, putative (Leishmania donovani (strain BPK282A1)) (UniProt E9BF75).
T5 sequence (whole entry): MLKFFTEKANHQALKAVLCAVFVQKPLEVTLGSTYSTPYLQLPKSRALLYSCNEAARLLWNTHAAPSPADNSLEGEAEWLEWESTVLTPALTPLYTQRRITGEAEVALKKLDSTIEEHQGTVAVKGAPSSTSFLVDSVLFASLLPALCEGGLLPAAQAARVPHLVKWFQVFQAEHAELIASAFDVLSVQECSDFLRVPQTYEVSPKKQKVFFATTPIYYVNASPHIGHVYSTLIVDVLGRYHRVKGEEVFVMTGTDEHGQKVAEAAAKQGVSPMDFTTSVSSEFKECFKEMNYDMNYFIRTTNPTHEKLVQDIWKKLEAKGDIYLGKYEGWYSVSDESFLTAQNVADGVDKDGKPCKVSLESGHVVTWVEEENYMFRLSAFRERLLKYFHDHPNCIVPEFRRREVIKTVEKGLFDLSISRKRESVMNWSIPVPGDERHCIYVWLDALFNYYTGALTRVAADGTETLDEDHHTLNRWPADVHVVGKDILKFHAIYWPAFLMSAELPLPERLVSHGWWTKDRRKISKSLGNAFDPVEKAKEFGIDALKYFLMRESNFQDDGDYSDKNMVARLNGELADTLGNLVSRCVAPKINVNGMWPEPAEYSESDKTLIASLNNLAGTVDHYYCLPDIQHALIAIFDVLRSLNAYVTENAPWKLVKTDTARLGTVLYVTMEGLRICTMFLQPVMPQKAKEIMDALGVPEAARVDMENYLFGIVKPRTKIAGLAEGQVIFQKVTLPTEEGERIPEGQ
Briefly: Leishmania donovani Methionine tRNA synthetase (LdMetRS):v7. Dose response assay. Type of test: functional. Set-up: conc 80 nM, time 150 minutes.

Structures are written as SMILES. For part of these data: Measured potencies and affinities stand elsewhere.

Chain of Protein translocase subunit SecA (Escherichia coli (strain K12)) (P10408 whole entry): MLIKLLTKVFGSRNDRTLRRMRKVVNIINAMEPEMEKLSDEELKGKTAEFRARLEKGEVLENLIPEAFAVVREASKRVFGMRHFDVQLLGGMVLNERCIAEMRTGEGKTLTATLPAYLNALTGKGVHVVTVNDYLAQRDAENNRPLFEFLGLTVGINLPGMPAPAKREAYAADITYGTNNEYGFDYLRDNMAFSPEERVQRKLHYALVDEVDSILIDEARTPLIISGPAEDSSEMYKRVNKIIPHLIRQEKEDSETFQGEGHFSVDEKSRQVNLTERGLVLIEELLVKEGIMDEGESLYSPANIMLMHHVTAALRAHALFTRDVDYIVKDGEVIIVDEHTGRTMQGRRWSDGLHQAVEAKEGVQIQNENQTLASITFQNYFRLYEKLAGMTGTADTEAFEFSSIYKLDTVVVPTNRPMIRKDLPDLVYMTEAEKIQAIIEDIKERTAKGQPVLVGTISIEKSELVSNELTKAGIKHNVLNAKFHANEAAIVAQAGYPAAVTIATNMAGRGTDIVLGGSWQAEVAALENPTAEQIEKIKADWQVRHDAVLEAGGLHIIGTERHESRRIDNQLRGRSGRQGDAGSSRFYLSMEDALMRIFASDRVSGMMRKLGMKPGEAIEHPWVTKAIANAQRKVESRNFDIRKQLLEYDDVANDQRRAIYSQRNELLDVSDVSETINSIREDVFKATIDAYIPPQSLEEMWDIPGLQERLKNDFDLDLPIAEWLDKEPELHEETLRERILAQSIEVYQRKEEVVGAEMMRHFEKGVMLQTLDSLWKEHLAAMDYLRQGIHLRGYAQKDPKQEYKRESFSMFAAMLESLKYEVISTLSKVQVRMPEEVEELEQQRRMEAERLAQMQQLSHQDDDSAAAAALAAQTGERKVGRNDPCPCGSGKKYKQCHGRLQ
Chain of Chromo domain-containing protein 1 (Saccharomyces cerevisiae (strain ATCC 204508 / S288c) (Baker's yeast)) (P32657 whole entry, the tested form may be a part): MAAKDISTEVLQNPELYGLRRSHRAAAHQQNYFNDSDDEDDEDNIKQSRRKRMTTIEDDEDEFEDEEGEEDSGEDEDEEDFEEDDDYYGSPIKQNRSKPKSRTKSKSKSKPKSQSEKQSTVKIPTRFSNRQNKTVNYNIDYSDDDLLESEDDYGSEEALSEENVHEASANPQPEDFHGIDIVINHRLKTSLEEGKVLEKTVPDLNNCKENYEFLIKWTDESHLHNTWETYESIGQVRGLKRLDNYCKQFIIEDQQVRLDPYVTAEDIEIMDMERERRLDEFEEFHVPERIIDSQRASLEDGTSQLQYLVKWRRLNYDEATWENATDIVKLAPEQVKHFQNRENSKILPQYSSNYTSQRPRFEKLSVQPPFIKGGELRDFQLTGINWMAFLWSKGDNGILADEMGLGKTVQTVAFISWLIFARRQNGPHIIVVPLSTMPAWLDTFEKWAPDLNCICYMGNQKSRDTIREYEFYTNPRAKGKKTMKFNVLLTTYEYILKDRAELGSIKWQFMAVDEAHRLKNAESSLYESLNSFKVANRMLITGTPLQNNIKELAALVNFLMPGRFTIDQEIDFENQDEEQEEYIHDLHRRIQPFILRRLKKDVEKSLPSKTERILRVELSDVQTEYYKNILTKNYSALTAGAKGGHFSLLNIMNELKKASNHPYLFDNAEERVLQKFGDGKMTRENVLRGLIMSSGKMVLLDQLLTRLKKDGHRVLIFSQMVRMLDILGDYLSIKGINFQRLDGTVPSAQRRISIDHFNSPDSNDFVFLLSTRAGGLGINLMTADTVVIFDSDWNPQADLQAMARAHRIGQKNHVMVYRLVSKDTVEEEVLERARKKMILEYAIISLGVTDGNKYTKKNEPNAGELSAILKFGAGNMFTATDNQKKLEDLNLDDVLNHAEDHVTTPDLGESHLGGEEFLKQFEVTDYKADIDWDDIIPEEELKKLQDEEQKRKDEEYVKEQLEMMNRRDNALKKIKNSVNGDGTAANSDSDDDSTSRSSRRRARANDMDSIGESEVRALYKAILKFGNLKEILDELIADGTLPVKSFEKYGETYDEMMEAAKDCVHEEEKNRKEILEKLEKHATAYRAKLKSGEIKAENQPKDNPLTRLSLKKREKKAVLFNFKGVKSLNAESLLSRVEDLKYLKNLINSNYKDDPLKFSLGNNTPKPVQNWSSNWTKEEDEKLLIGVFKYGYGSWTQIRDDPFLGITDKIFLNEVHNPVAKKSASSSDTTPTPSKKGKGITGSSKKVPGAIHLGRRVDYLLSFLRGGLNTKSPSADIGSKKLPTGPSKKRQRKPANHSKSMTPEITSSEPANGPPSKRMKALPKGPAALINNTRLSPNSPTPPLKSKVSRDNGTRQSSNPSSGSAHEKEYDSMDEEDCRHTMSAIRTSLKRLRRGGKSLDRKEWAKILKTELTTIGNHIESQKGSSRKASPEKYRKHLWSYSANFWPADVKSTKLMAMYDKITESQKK
Chain of Sialic acid-binding Ig-like lectin 9 (Homo sapiens) (Q9Y336 whole entry): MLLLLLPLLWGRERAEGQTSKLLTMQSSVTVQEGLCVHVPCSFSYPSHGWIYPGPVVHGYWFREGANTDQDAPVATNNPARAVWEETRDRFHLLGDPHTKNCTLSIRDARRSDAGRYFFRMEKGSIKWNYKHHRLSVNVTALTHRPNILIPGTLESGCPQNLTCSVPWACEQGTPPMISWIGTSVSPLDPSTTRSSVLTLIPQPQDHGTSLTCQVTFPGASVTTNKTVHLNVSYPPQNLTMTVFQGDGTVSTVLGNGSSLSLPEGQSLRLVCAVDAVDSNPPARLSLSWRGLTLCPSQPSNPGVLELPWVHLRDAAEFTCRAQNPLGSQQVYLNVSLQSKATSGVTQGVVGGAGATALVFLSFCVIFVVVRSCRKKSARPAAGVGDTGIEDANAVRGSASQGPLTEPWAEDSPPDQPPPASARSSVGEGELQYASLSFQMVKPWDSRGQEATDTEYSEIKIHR

For `Cc1ccc(CNC(=O)N(Cc2ccccc2F)C2CC2)cn1`, the Percent Effect in [1] was -6.51%; in test [2] it was 2.67%; in [3] it was 0.556%; in test [4], 21.6%; in the test with Trypanosoma cruzi, -1.27%; in test [5] (30 µM) it was 13.5%. Besides, the Percent Effect in [5] (33.3 µM) is -2.6%; in test [6] it was 7.85%; in the test filed under Homo sapiens, 15.6%; in test [7], 6.01%; in test [8], 8.64%; in test [9], -2.37%.
With `Cc1cc(C(=O)N2C[C@@H](C(=O)O)[C@H](c3ccccc3C)C2)c(C)o1`, the Percent Effect was -6.29% in test [1]; 2.7% in [2]; 4.96% in test [3]; -6.42% in [4]; -7.92% in the test on Trypanosoma cruzi; 4.87% in test [5] (30 µM). For the same compound, the Percent Effect in test [5] (33.3 µM) is -2.23%; in [6] it was 11.2%; in the test listed under Homo sapiens, 18.7%; in test [7] it was 1.07%; in [8], 3.7%; in test [9], -4.1%.
For `COc1ccccc1Oc1ncccc1CNC(=O)[C@@H](C)NC(C)=O`, the Percent Effect is -1.21% in test [1]; -4.17% in test [2]; -4.59% in test [3]; -7.34% in test [4]; -3.98% in the test with Trypanosoma cruzi; 4.87% in test [5] (30 µM). Further, the Percent Effect in test [5] (33.3 µM) is 2.21%; in test [6], -0.526%; in the test filed under Homo sapiens, 2.14%; in test [7] it was 2.1%; in test [8], -2.56%; in test [9] it was 2.74%.
Take `Cc1ccc([C@@H]2CN(S(=O)(=O)C(C)C)C[C@H]2N(C)C)cc1`: the Percent Effect in [1] is -6.03%; in test [2], 13.5%; in test [3], -2.84%; in test [4], 23.9%; with Trypanosoma cruzi, 7.33%; in test [5] (30 µM) it was -14.6%. The Percent Effect was 4.22% in [5] (33.3 µM); -0.258% in test [6]; -1% in the test listed under Homo sapiens; 3.23% in [7]; 18.5% in test [8]; -8.94% in test [9].
For the compound `Cc1nc(NCc2nnc(C)n2C)c2c(CC(C)C)csc2n1`, the PXC50 in [10] (MAX_EFFECT 10.70496084) and in test [10] (MAX_EFFECT 13.5770235) was below 4 in each case. For the same compound, the Percent Effect in [3] was found to be 1.71%.
